From publication PMC7862700, “An all-to-all approach to the identification of sequence-specific readers for epigenetic DNA modifications on cytosine”

How the values were obtained:
Test in all cases: DAPPL (digital affinity profiling via proximity ligation, sequencing); 10 mM Tris-HCl pH 7.5, 50 mM NaCl, 1 mM DTT, 4% glycerol, room temperature, 30 min; GST-TFs on glutathione beads, 16-mer random dsDNA library, 0.1% formaldehyde crosslink after washing; high values mean tight binding
FLI1 = molecular target: T1, FLI1 (Homo sapiens, UniProt Q01543 1-452); details: protein: recombinant; tags: N-terminal GST; dsDNA, one strand shown
T1 sequence: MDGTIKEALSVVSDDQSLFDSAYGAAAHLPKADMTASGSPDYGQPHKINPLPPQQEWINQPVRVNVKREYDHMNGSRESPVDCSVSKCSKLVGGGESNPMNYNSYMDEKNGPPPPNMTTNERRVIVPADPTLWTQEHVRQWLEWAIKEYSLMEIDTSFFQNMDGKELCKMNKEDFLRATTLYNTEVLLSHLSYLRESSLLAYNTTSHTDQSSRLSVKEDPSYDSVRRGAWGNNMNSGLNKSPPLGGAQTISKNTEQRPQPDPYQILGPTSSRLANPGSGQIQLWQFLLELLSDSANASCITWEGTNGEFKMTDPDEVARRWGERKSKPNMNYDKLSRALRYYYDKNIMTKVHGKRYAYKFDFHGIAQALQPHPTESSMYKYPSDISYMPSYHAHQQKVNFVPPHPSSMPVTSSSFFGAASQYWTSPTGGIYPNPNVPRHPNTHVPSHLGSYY
Outline: (§1)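 After expression in yeast as GST fusions, human transcription factors were bound to glutathione beads, DNA-barcoded and mixed with a tag-only sample. The pools were incubated with 200 nmole of a 16-mer random double-stranded DNA library in Tris/NaCl/DTT/glycerol buffer (30 min, room temperature), washed and crosslinked with 0.1% formaldehyde. Proximity ligation with BsaI/T4 ligase ran for 1 h at 37 °C, before PCR amplification and sequencing on an Illumina NextSeq500. Binding signal is a hexamer's read frequency for a factor divided by its frequency for the tag-only sample.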

ELK1 = molecular target: T2, ELK1 (Homo sapiens, UniProt P19419 1-428); details: protein: recombinant; tags: N-terminal GST; dsDNA, one strand shown
T2 sequence: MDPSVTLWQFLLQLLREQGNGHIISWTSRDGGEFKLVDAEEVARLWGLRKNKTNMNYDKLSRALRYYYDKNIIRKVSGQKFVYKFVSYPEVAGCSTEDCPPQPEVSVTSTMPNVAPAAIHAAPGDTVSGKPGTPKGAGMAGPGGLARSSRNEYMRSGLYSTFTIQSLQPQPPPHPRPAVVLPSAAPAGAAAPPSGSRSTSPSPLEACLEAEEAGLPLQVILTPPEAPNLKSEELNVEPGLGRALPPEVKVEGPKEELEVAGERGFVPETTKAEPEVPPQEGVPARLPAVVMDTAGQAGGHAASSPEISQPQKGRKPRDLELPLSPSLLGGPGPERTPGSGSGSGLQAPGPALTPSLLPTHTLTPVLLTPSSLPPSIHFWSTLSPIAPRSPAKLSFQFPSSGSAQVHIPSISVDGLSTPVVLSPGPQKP
Outline: as §1

GABPA = molecular target: T3, GABPA (Homo sapiens, UniProt Q06546 1-454); details: protein: recombinant; tags: N-terminal GST; dsDNA, one strand shown
T3 sequence: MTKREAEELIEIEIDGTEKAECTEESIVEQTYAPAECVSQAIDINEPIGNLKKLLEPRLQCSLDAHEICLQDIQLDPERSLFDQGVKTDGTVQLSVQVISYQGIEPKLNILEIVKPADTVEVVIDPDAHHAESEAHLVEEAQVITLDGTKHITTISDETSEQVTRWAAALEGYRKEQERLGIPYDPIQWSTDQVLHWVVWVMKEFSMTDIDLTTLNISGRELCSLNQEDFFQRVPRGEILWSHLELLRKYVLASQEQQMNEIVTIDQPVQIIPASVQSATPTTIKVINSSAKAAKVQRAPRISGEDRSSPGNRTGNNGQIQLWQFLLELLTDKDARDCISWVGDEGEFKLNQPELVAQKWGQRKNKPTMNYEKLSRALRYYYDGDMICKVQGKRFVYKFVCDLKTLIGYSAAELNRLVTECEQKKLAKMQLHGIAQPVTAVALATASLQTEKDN
Outline: as §1

ERG = molecular target: T4, ERG (Homo sapiens, UniProt P11308 1-479); details: protein: recombinant; tags: N-terminal GST; dsDNA, one strand shown
T4 sequence: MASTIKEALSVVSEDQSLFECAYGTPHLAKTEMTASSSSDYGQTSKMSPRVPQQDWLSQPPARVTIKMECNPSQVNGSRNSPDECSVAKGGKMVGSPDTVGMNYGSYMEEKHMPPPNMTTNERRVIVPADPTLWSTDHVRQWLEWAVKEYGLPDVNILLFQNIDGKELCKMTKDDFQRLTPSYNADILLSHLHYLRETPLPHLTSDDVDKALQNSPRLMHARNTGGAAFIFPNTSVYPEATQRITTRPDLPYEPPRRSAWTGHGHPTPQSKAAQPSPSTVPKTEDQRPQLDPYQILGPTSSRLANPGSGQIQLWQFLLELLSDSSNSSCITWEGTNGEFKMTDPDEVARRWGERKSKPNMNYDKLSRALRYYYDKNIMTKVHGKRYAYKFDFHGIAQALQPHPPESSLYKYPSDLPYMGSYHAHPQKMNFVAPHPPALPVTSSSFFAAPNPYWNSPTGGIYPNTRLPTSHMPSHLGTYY
Outline: as §1

ELF1 = ELF1 (Homo sapiens, UniProt P32519 1-619); details: protein: recombinant; tags: N-terminal GST; dsDNA, one strand shown
Outline: as §1

EHF = molecular target: T5, EHF (Homo sapiens, UniProt Q9NZC4 1-300); details: protein: recombinant; tags: N-terminal GST; dsDNA, one strand shown
T5 sequence: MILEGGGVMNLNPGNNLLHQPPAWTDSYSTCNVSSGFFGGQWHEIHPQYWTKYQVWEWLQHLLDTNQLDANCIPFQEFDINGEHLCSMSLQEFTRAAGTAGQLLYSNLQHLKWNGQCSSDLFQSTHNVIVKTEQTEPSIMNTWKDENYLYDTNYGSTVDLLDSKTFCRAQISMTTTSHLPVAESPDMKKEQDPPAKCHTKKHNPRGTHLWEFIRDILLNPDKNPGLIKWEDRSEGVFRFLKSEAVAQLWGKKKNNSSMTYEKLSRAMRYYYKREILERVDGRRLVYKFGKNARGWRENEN
Outline: as §1

SPI1 = SPI1 (Homo sapiens, UniProt P17947 1-270); details: protein: recombinant; tags: N-terminal GST; dsDNA, one strand shown
Outline: as §1

SPIB = SPIB (Homo sapiens, UniProt Q01892 1-262); details: protein: recombinant; tags: N-terminal GST; dsDNA, one strand shown
Outline: as §1

ELK3 = molecular target: T6, ELK3 (Homo sapiens, UniProt P41970 1-407); details: protein: recombinant; tags: N-terminal GST; dsDNA, one strand shown
T6 sequence: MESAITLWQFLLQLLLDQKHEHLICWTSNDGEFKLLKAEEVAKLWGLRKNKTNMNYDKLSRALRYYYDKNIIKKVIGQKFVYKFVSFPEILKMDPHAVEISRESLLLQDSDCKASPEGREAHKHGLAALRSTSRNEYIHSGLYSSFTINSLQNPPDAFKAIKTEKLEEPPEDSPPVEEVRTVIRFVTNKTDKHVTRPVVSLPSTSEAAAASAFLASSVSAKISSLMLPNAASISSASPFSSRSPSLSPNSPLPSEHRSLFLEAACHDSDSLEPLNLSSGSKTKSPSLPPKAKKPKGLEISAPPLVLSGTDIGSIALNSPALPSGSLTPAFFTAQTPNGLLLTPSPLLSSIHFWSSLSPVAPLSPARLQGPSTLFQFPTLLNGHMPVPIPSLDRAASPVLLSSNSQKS
Outline: as §1

FEV = molecular target: T7, FEV (Homo sapiens, UniProt Q99581 1-238); details: protein: recombinant; tags: N-terminal GST; dsDNA, one strand shown
T7 sequence: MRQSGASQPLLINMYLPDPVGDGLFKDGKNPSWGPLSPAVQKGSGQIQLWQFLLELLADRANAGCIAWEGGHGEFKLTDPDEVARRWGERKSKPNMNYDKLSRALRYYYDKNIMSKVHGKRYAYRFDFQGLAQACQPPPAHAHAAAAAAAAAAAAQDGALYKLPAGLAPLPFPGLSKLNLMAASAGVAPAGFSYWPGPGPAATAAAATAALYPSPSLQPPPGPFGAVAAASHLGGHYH
Outline: as §1

ETV5 = ETV5 (Homo sapiens, UniProt P41161 1-510); details: protein: recombinant; tags: N-terminal GST; dsDNA, one strand shown
Outline: as §1

HSF1 = HSF1 (Homo sapiens, UniProt Q00613 1-529); details: protein: recombinant; tags: N-terminal GST; chain copies: 3; dsDNA, one strand shown
Outline: as §1

SPIC = molecular target: T8, SPIC (Homo sapiens, UniProt Q8N5J4 1-248); details: protein: recombinant; tags: N-terminal GST; dsDNA, one strand shown
T8 sequence: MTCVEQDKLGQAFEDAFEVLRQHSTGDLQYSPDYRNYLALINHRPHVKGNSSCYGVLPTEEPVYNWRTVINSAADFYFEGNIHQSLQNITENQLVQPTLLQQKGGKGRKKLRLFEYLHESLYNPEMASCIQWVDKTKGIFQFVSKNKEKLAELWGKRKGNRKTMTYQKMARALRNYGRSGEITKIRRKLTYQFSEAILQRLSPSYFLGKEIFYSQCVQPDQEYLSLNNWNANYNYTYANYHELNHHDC
Outline: as §1

ELF4 = ELF4 (Homo sapiens, UniProt Q99607 1-663); details: protein: recombinant; tags: N-terminal GST; dsDNA, one strand shown
Outline: as §1

ELK4 = molecular target: T9, ELK4 (Homo sapiens, UniProt P28324-2 1-405); details: protein: recombinant; tags: N-terminal GST; dsDNA, one strand shown
T9 sequence: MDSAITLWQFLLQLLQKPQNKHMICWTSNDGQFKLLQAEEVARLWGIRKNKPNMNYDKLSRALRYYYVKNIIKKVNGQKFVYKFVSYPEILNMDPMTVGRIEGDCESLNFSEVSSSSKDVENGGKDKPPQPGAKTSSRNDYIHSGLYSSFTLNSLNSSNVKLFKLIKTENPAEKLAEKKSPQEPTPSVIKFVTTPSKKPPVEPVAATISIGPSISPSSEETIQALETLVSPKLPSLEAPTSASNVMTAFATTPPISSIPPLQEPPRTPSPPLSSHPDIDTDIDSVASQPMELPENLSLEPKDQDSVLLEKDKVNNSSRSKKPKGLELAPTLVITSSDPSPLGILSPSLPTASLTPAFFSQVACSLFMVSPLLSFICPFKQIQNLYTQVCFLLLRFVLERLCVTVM
Outline: as §1

ETV2 = molecular target: T10, ETV2 (Homo sapiens, UniProt O00321 1-342); details: protein: recombinant; tags: N-terminal GST; dsDNA, one strand shown
T10 sequence: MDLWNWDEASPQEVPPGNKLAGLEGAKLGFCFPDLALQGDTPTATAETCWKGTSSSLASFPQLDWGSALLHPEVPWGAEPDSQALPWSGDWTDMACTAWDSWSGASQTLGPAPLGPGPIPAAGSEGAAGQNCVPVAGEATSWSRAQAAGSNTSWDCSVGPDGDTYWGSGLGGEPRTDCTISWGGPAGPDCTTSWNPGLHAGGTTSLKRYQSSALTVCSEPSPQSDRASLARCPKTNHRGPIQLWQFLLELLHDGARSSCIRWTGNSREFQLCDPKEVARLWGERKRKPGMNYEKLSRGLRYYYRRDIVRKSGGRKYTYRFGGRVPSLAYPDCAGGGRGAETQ
Outline: as §1

ELF3 = molecular target: T11, ELF3 (Homo sapiens, UniProt P78545 1-371); details: protein: recombinant; tags: N-terminal GST; dsDNA, one strand shown
T11 sequence: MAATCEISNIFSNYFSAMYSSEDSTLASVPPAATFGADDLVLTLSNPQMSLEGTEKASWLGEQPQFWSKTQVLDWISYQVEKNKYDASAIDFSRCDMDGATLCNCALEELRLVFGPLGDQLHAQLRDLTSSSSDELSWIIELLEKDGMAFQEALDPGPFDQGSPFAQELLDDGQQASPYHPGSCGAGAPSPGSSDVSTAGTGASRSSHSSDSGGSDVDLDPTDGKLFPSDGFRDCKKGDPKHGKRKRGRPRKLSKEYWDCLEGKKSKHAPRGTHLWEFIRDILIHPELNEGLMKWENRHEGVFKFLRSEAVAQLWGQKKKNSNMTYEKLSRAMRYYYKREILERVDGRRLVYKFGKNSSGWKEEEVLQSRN
Outline: as §1

CRX = CRX (Homo sapiens, UniProt O43186 1-299); details: protein: recombinant; tags: N-terminal GST; dsDNA, one strand shown
Outline: as §1

ETV1 = ETV1 (Homo sapiens, UniProt P50549 1-477); details: protein: recombinant; tags: N-terminal GST; dsDNA, one strand shown
Outline: as §1

Sequence of ETV5 (P41161 whole entry): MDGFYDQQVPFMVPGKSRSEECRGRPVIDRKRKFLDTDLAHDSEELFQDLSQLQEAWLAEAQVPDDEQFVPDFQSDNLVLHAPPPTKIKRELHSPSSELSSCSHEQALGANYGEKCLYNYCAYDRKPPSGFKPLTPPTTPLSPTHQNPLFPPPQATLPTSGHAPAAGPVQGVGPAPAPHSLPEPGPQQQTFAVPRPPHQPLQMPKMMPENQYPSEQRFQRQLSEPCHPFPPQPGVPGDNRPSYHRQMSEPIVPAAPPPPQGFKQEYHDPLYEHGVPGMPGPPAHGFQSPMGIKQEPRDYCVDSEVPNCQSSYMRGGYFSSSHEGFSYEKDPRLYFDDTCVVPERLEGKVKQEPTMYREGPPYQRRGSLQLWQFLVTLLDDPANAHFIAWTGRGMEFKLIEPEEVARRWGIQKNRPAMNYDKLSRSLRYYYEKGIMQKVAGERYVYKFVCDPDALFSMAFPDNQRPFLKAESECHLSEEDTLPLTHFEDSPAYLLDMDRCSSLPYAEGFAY
Sequence of HSF1 (Q00613 whole entry): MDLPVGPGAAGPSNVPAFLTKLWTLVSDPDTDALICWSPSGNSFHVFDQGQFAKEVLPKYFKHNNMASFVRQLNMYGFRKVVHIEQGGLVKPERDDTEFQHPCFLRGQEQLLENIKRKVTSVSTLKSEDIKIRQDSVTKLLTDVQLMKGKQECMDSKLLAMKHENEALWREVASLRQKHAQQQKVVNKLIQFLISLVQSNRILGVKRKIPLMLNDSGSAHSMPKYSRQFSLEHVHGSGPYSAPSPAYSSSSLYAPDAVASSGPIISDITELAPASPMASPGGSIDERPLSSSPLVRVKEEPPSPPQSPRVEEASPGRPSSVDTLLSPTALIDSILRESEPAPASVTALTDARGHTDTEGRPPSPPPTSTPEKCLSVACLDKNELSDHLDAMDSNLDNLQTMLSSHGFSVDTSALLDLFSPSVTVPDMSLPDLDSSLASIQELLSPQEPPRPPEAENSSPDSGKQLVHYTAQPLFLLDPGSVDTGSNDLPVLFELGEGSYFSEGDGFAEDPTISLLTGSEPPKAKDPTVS
Sequence of ELF4 (Q99607 whole entry): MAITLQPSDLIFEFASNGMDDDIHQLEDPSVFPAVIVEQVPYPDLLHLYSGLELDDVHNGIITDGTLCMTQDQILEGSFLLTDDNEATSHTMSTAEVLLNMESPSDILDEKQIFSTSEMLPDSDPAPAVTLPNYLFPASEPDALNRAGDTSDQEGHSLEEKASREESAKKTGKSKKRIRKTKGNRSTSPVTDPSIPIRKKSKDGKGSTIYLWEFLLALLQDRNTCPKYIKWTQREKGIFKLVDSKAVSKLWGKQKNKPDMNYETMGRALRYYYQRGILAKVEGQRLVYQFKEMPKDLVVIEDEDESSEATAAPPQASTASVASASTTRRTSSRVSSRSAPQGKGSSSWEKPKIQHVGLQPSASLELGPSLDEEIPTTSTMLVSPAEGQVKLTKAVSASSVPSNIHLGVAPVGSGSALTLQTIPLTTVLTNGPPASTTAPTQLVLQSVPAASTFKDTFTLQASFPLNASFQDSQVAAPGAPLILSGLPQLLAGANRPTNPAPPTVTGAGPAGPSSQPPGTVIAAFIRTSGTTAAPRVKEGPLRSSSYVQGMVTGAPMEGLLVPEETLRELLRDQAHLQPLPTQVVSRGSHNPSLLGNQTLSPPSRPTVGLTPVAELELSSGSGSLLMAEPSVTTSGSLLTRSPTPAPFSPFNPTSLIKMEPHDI
Sequence of ELF1 (P32519 whole entry): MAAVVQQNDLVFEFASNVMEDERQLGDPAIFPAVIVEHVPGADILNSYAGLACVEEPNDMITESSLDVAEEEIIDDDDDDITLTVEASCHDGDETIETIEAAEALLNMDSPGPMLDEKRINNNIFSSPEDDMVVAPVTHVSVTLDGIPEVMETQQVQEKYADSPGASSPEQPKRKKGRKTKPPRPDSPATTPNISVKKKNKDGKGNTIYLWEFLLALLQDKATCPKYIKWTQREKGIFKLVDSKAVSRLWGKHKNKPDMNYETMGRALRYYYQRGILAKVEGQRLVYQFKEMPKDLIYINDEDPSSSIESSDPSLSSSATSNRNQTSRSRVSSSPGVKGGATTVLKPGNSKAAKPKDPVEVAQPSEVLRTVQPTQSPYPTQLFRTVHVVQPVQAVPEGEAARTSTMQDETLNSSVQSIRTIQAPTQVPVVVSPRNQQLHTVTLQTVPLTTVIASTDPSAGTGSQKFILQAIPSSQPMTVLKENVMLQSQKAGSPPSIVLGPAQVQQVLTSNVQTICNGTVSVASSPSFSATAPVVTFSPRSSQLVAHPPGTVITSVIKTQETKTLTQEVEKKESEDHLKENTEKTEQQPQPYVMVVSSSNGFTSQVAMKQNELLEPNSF
Sequence of ETV1 (P50549 whole entry): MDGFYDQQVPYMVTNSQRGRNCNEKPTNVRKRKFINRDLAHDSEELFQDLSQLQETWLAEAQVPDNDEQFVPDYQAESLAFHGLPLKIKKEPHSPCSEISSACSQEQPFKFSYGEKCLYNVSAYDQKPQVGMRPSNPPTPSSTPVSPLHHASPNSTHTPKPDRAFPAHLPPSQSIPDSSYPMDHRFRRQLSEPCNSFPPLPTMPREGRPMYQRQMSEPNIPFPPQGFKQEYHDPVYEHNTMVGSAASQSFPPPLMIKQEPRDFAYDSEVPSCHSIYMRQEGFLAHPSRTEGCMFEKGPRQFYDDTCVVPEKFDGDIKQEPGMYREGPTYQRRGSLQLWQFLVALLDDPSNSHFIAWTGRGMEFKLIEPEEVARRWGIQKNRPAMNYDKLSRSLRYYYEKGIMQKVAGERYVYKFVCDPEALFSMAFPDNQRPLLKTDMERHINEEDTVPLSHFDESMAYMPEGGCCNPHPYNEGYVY
Sequence of CRX (O43186 whole entry): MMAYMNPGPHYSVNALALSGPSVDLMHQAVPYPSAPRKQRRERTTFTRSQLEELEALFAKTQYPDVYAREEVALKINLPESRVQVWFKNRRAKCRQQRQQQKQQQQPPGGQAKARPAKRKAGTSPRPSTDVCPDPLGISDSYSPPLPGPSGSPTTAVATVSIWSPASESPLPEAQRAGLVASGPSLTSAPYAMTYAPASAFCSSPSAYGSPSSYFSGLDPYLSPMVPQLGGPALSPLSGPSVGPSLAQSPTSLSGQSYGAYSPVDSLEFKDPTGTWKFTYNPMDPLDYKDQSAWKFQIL
Sequence of SPIB (Q01892 whole entry): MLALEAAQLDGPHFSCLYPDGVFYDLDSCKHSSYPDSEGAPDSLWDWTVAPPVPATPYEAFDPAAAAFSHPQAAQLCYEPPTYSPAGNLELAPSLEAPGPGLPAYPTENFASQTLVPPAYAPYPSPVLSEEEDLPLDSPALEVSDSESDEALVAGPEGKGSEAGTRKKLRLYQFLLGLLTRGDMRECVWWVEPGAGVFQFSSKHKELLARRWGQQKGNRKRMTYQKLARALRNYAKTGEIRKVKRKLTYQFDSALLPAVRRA

In the case of CCTCTT, the binding signal (FLI1) is reported as 1.5 fold enrichment (6-mer frequency, TF over GST control), the binding signal (ELK1) is reported as 1.45 fold enrichment (6-mer frequency, TF over GST control) and the binding signal (GABPA) is reported as 1.6 fold enrichment (6-mer frequency, TF over GST control). The binding signal (ERG) was 1.68 fold enrichment (6-mer frequency, TF over GST control), the binding signal (ELF1) was 1.5 fold enrichment (6-mer frequency, TF over GST control) and the binding signal (EHF) was 1.71 fold enrichment (6-mer frequency, TF over GST control). The binding signal (SPI1) was 2.57 fold enrichment (6-mer frequency, TF over GST control), the binding signal (SPIB) was 1.67 fold enrichment (6-mer frequency, TF over GST control) and the binding signal (ELK3) was 1.66 fold enrichment (6-mer frequency, TF over GST control). The binding signal (FEV) was 1.58 fold enrichment (6-mer frequency, TF over GST control), the binding signal (ETV5) was 1.68 fold enrichment (6-mer frequency, TF over GST control) and the binding signal (HSF1) was 1.4 fold enrichment (6-mer frequency, TF over GST control). For the same sequence, the binding signal (SPIC) was 1.52 fold enrichment (6-mer frequency, TF over GST control), the binding signal (ELF4) was 1.56 fold enrichment (6-mer frequency, TF over GST control) and the binding signal (ELK4) was 1.56 fold enrichment (6-mer frequency, TF over GST control). For the same sequence, the binding signal (ETV2) was 1.75 fold enrichment (6-mer frequency, TF over GST control), the binding signal (ELF3) was 1.32 fold enrichment (6-mer frequency, TF over GST control) and the binding signal (CRX) was 1.81 fold enrichment (6-mer frequency, TF over GST control). The binding signal (ETV1) was 1.55 fold enrichment (6-mer frequency, TF over GST control).
